Experiment [1] addresses Mitogen-activated protein kinase kinase kinase kinase 4 (Homo sapiens) (UniProt O95819). The following applies: at 1 µM.
Experiment [2] concerns the target Dual specificity mitogen-activated protein kinase kinase 1 (Homo sapiens) (UniProt Q02750). The following applies: at 0.1 µM.
For experiment [3] the target is unchanged. The note with it: at 1 µM.
Experiment [4] addresses Misshapen-like kinase 1 (Homo sapiens) (UniProt Q8N4C8). The note with it: at 0.1 µM.
Experiment [5] has the same target. The note with it: at 1 µM.
For experiment [6], the target named is T1, Serine/threonine-protein kinase 4 (Homo sapiens) (UniProt Q13043).
T1 sequence (whole entry): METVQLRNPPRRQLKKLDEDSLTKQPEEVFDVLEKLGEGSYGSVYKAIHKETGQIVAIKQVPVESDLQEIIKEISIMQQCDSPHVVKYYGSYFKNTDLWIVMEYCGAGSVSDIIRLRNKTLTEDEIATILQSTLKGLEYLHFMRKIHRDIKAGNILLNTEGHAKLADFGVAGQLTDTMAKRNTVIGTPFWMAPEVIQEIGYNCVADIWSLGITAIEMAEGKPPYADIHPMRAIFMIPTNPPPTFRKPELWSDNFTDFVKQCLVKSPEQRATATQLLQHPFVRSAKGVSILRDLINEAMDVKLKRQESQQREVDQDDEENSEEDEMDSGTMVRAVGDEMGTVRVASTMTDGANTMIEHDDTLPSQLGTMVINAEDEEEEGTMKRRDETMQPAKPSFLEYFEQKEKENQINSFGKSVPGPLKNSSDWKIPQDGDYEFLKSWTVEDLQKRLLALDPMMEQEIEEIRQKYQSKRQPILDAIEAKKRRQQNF
The note with it: at 0.1 µM.

Experiment [7] concerns the target T1, Serine/threonine-protein kinase 4 (Homo sapiens). The following applies: at 1 µM.
Experiment [8] addresses T2, Serine/threonine-protein kinase 3 (Homo sapiens) (UniProt Q13188).
T2 sequence (whole entry): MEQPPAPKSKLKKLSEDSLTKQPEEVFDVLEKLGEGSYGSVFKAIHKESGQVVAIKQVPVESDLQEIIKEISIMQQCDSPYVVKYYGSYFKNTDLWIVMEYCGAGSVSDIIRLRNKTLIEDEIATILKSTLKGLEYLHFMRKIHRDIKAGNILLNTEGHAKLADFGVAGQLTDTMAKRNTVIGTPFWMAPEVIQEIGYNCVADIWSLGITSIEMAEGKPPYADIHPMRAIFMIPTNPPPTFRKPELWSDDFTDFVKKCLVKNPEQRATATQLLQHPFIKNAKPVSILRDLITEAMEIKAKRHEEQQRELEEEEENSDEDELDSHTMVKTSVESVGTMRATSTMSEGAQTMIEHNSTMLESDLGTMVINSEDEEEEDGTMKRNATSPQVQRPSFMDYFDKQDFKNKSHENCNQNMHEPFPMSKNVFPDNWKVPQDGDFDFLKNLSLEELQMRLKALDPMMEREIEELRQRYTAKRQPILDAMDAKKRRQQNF
The following applies: at 0.1 µM.

Experiment [9] addresses T2, Serine/threonine-protein kinase 3 (Homo sapiens). The note with it: at 1 µM.
Experiment [10] concerns the target Serine/threonine-protein kinase 26 (Homo sapiens) (UniProt Q9P289). The note with it: at 0.1 µM.

Molecules are shown by their SMILES. “And” between values parts separate entries of the source, which are not always exact repeats. Equal entries are not always repeated.

Drawing on ChEMBL document CHEMBL1961873, “Compounds: GSK PKIS; Assays: Nanosyn kinase panel” (2012), this text covers inhibition for 15 compounds.

Chain of Dual specificity mitogen-activated protein kinase kinase 1 (Homo sapiens) (Q02750 whole entry): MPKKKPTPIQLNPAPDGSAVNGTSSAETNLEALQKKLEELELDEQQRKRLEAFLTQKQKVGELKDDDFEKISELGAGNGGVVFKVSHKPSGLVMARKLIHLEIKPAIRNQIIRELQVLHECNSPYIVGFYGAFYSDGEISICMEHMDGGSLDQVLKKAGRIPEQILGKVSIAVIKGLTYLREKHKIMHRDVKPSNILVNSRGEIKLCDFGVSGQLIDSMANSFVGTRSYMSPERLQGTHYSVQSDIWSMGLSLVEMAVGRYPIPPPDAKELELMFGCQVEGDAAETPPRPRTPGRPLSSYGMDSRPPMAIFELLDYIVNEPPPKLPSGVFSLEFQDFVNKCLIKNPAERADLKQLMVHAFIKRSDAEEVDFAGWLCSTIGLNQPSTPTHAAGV
Chain of Misshapen-like kinase 1 (Homo sapiens) (Q8N4C8 whole entry, looked up): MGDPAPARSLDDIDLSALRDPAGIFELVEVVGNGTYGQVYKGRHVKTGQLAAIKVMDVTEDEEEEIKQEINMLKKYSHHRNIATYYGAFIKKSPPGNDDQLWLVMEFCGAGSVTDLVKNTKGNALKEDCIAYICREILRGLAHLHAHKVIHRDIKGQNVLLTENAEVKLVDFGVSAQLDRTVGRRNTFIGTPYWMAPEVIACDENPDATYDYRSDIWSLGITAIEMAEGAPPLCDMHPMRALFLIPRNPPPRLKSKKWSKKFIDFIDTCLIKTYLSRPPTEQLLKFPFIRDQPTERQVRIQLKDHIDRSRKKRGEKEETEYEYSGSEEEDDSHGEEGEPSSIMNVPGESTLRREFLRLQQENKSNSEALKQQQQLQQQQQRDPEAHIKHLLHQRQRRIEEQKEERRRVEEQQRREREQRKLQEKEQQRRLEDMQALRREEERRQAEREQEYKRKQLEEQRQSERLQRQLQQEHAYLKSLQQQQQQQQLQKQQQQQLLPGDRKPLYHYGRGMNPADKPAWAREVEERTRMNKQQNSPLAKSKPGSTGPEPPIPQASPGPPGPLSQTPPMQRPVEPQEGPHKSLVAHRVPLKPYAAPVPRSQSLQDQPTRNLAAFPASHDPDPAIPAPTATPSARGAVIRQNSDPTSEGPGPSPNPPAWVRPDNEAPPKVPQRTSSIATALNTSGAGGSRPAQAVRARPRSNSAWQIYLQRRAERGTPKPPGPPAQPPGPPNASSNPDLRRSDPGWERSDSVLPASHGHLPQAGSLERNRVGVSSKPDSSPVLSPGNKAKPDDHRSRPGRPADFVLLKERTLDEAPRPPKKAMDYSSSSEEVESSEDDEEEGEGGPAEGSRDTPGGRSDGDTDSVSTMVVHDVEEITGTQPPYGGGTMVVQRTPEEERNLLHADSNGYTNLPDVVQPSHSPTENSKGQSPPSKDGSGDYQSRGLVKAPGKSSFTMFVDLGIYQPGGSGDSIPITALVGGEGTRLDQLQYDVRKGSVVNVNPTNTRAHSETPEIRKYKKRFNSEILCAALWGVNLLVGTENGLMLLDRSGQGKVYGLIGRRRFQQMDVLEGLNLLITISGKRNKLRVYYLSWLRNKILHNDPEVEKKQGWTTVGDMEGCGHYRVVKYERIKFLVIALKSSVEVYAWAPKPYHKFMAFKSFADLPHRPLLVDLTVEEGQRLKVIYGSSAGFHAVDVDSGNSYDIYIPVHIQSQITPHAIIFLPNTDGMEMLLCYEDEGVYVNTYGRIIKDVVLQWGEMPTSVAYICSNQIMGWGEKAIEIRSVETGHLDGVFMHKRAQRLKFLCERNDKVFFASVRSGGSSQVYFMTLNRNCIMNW
Chain of Serine/threonine-protein kinase 26 (Homo sapiens) (Q9P289 2-416 limits assumed): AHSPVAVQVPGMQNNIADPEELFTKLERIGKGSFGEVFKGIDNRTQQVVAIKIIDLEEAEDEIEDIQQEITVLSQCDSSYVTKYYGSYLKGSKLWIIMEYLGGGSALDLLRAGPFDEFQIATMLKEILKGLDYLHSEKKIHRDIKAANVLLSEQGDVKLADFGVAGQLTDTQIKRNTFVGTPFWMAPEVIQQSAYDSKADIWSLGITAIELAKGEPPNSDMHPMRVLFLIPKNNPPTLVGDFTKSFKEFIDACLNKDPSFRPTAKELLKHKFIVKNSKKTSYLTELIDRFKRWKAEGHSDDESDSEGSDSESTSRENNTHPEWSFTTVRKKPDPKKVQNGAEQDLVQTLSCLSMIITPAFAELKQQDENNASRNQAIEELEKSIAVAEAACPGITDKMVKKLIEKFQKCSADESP
Chain of Mitogen-activated protein kinase kinase kinase kinase 4 (Homo sapiens) (O95819 2-1239 limits assumed): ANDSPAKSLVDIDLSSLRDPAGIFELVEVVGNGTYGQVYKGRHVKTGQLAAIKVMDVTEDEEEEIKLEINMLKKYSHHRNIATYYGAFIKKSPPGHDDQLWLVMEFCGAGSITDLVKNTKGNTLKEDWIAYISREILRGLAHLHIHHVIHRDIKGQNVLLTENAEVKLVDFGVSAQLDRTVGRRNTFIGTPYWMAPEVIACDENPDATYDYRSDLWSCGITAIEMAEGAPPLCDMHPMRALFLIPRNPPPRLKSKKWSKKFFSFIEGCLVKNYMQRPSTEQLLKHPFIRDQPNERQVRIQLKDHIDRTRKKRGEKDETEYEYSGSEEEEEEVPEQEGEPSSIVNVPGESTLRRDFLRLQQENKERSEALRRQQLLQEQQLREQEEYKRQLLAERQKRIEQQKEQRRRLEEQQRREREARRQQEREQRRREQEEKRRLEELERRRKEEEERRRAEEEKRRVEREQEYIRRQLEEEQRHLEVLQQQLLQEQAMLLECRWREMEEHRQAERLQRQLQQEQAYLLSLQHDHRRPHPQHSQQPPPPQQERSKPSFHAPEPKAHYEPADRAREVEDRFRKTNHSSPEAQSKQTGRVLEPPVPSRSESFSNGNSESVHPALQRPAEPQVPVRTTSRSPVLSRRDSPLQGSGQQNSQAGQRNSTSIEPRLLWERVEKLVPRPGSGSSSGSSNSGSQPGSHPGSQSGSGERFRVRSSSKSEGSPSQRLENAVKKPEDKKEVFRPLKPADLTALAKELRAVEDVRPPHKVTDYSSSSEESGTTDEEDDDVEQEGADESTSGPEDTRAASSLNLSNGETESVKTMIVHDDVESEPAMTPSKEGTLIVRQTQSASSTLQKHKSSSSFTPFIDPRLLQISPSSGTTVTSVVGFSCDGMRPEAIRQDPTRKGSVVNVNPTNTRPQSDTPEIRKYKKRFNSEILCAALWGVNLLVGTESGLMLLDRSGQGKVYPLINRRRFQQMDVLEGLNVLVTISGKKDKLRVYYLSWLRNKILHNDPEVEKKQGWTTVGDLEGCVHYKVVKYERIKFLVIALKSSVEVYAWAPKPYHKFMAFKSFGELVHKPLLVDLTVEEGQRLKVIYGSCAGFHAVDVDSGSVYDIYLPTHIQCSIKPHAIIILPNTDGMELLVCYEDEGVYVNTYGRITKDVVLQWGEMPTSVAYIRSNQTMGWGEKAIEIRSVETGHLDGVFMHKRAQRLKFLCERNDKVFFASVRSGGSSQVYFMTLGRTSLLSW

Usually inhibition stands for the relative decrease from the control value, in per cent. `CN1CCN(Cc2ccc(-c3cc4ncnc(Nc5ccc(OCc6cccc(F)c6)c(Cl)c5)c4s3)o2)CC1`: the inhibition in experiment [1] is 8.74% and 16.5%; in experiment [2] it was 3.63% and 7.76%; in experiment [3], 3.91% and 8.23%; in experiment [4] it was 4.62% and 8.19%; in [5], 7.44% and 13.7%; in experiment [6] it was 2.15% and 5.51%. The inhibition was 5.38% and 9.4% in experiment [7]; 1.94% and 6.66% in [8]; 4.21% and 9.14% in experiment [9]; -0.84% and -1.22% in experiment [10].
Consider `COc1cccc(Nc2nccc(-c3cnn4ncccc34)n2)c1`, for which the inhibition in [1] is 63.2%; in [2] it was 3.11%; in experiment [3], 29.1%; in experiment [4], 11.1%; in experiment [5], 57.6%; in experiment [6], 6.23%. Also, the inhibition is 30% in [7], 5.37% in [8], 24.6% in experiment [9] and 1.55% in experiment [10].
With `c1ccc(-c2n[nH]cc2-c2ccnc(-c3ccc(OCCn4ccnc4)cc3)c2)nc1`, the inhibition in experiment [1] is 81.8%; in experiment [2], 5.95%; in [3], 2.45%; in experiment [4] it was 31.9%; in experiment [5] it was 79%; in [6], -0.86%. Further, the inhibition in [7] was 6.24%; in experiment [8], -0.71%; in [9], 3.49%; in [10] it was -1.3%.
Take `NC(=O)c1ccc2c(-c3ccnc(NCCCO)n3)c(-c3ccc(F)cc3)nn2c1`: the inhibition stood at 51.7% in [1]; 6.94% in experiment [2]; 13.2% in experiment [3]; 10.1% in [4]; 35.5% in experiment [5]; 4.48% in experiment [6]. Moreover, the inhibition in experiment [7] is 5.36%; in experiment [8] it was 4.28%; in experiment [9], 4.67%; in experiment [10], -2.37%.
`COc1ccccc1-c1cc(/C=C2\C(=O)Nc3ncc(Br)cc32)cc(Br)c1O`: the inhibition came out at 14% in experiment [1]; 6.54% in [2]; 5.7% in experiment [3]; 5.71% in [4]; 13.3% in experiment [5]; 6.41% in experiment [6]. The inhibition was 8.19% in experiment [7], 7.78% in experiment [8], 8.09% in experiment [9] and 2.55% in experiment [10].
Consider `CN(c1ccc(NC(=O)NCCN2CCOCC2)cc1)c1ccnc(Nc2ccc(CS(C)(=O)=O)cc2)n1`, for which the inhibition in experiment [1] stood at 14.7%; in [2], 5.04%; in experiment [3], 7.12%; in experiment [4], 3.82%; in experiment [5], 7.42%; in experiment [6] it was 7.84%. The inhibition was 18.8% in experiment [7], 6.91% in experiment [8], 13.6% in [9] and -1.2% in experiment [10].
As to `CS(=O)(=O)Nc1ccc(-c2ccc3c(NC(=O)C4CC4)n[nH]c3c2)cc1`, the inhibition in experiment [1] was found to be 34.1%; in experiment [2] it was 3.68%; in experiment [3], 2.95%; in [4] it was 6.49%; in experiment [5] it was 20.9%; in [6] it was 4.89%. Besides, the inhibition was 11.3% in experiment [7], 5.64% in experiment [8], 9.06% in experiment [9] and -0.25% in [10].
As to `c1cnn2ncc(-c3ccnc(NCCCN4CCOCC4)n3)c2c1`, the inhibition in [1] amounted to 8.87%; in experiment [2] it was 4.91%; in experiment [3], 3.9%; in experiment [4], 4.95%; in experiment [5], 12.1%; in experiment [6], 2.04%. Besides, the inhibition in experiment [7] was 1.9%; in experiment [8], 3.76%; in experiment [9] it was 2.29%; in experiment [10], -1.84%.
Regarding `COc1cc2c(cc1Nc1nc(Nc3cccc(F)c3C(N)=O)c3cc[nH]c3n1)N(C(=O)CN1CCN(C(C)C)CC1)CC2`, the inhibition in experiment [1] turned out to be 3.14%; in experiment [2], 0.13%; in [3], 4.11%; in [4], 3.15%; in experiment [5], 3.43%; in experiment [6], 0.17%. Moreover, the inhibition in experiment [7] is 3.77%; in experiment [8] it was 2.26%; in [9], 2.65%; in [10] it was 1.63%.
In the case of `Nc1nccc(-c2c(-c3ccc(F)cc3)ncn2C2CCNCC2)n1`, the inhibition in experiment [1] was 11.7% and 20.6%; in [2], -1.59% and 0.76%; in experiment [3], 1.41% and 5.84%; in experiment [4], -0.88% and 2.53%; in experiment [5], 6.74% and 17%; in experiment [6] it was -3.42% and 0.28%. Also, the inhibition is -0.43% and 1.1% in [7]; -3.39% and 1.21% in experiment [8]; 1.14% and 0.77% in experiment [9]; 0.83% and -0.54% in experiment [10].
For the compound `CS(=O)(=O)CCNCc1ccoc1-c1ccc2ncnc(Nc3ccc(OCc4ccccc4)cc3)c2c1`, the inhibition in [1] was found to be 4.29%; in experiment [2], 1.46%; in experiment [3], 2.49%; in [4] it was 1.28%; in experiment [5], 2.65%; in experiment [6], 1.95%. The inhibition was 2.79% in experiment [7], 2.37% in experiment [8], 3.29% in experiment [9] and -1.84% in experiment [10].
As to `Cc1cc(O)cc(C)c1/C=C/c1cncc(C(N)=O)c1`, the inhibition came to 13.9% in experiment [1]; 2.17% in experiment [2]; 3.39% in experiment [3]; 4.8% in [4]; 7.34% in experiment [5]; 2.44% in experiment [6]. Further, the inhibition in experiment [7] was 7.28%; in experiment [8], 2.17%; in experiment [9], 4.31%; in [10], -0.63%.
Regarding `CCN1CCC(C(=O)Nc2n[nH]c3nnc(-c4cccc(F)c4F)cc23)CC1`, the inhibition in experiment [1] is 6.9%; in experiment [2], 2.15%; in [3] it was 2%; in experiment [4], 2.44%; in experiment [5] it was 5.72%; in [6], 0.2%. For the same compound, the inhibition in [7] is 4.08%; in experiment [8] it was -0.56%; in experiment [9], 2.63%; in experiment [10] it was 0.52%.
Turning to `NS(=O)(=O)c1cccc(N/C=C2\C(=O)Nc3ccccc32)c1`, the inhibition in experiment [1] worked out at 78.2%; in experiment [2] it was 4.87%; in experiment [3], 5.35%; in experiment [4], 18.4%; in [5], 70.2%; in [6], 7.24%. For the same compound, the inhibition was 26.1% in [7], 5.78% in [8], 21.2% in [9] and -1.63% in experiment [10].
As to `Fc1ccc(Nc2nccc(-c3c(-c4ccc(C(F)(F)F)cc4)nn4ncccc34)n2)cc1F`, the inhibition worked out at 2.77% in experiment [1]; 3.85% in experiment [2]; 3.88% in [3]; 6.5% in experiment [4]; 4.38% in experiment [5]; 6.25% in experiment [6]. For the same compound, the inhibition is 7.23% in [7], 6.51% in experiment [8], 5.09% in experiment [9] and -0.69% in experiment [10].
